Reference: PubChem BioAssay (NCI)
This is part of a sample that, as a whole, favours compounds with a hit. Of some 83,000 tested, about 20% had one in any assay.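 The endpoint reported here, percent growth, reads 100 for growth as untreated, 0 for no net growth and -100 for all cells dead.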 Unmarked numbers belong to inactive results. Calls of active or inactive are those of the source. How the source made its calls: active means growth percent below 10; inactive means the rest.

test system: HOP-62 NSCLC; experiment: NCI-60 one-dose screen, 48 h (100 = growth as untreated, 0 = no growth, -100 = all killed); settings: 10 µM

SMILES	growth
NS(=O)(=O)Oc1ccc(-c2ccc3sccc3c2)cc1	104%
C=C(C)[C@@H]1CC[C@]2(COCCC#N)CC[C@]3(C)[C@H](CC[C@@H]4[C@@]5(C)Cc6c([nH]c7ccccc67)C(C)(C)[C@@H]5CC[C@]43C)[C@@H]12	105%
O=S(=O)(Oc1ccc(-c2ccc3sccc3c2)cc1)c1ccc(F)cc1	111%
Cc1nn(-c2ccccc2)c2nc(Cl)c(C=O)c(-c3ccccc3)c12	115%
Cc1ccc(S(=O)(=O)N/N=C2\CCCc3ccccc32)cc1	108%
COc1ccc(-c2cc(-c3ccc(OC)c(OC)c3)nc(SCCCC(=O)NO)n2)cc1	-13.3% (active)
CC(C)C[C@H](NC(=O)Cn1cccc(CNC(=O)c2ccccc2)c1=O)B(O)O	5.64% (active)
CC[C@@H](C(=O)[C@@H](C)[C@@H](O)[C@H](C)[C@@H]1O[C@@H]([C@@H](CC)C(=O)O)CC[C@@H]1C)C1O[C@]2(C=CC(=O)[C@]3(CC[C@@](C)([C@H]4CC[C@](O)(CC)[C@H](C)O4)O3)O2)[C@H](C)C[C@@H]1C (stereo not given in full)	41.9%
CCOC(=O)/C(=C(\C)N)C1CC(=O)NC1=O (stereo not given)	107%
COc1cc(-c2nn(-c3cccc(NC(=O)CCNc4ccc(N5CCOCC5)cc4)c3)cc2-c2ccncc2)ccc1Cl	27.1%
CC(=O)N[C@H](C(=O)N[C@@H](CCCNC(=N)N)C(=O)N[C@@H](CCCCN)C(=O)N[C@@H](CCCNC(=N)N)C(=O)N[C@]1(C)CCCCCC/C=C\CCC[C@@](C)(C(=O)N[C@@H](CCCNC(=N)N)C(=O)N[C@@H](CCC(=O)O)C(=O)N[C@@H](CC(C)C)C(=O)N[C@H](C(=O)N[C@@H](CCC(=O)O)C(N)=O)C(C)C)NC(=O)[C@H](CCC(N)=O)NC(=O)[C@H](CC(C)C)NC(=O)[C@H](CC(C)C)NC(=O)[C@H](CCCNC(=N)N)NC(=O)[C@H](CCCNC(=N)N)NC(=O)[C@H](CC(C)C)NC1=O)C(C)C	-31.5% (active)
O=C1c2ccccc2C(=O)c2c1ccc1c(=O)n(-c3ccccc3C(F)(F)F)nnc21	23.8%
Cc1c(Cl)cccc1NC(=O)CCCl	86.9%
COc1cc(-c2csc(NC(=O)Nc3cc(C(F)(F)F)cc(C(F)(F)F)c3)n2)cc(OC)c1OC	13.1%
Nc1ccn(Cc2nnc(CCC(=O)c3nc4ccccc4[nH]3)o2)c(=O)n1	82%
O=C1C=C(Nc2cccc(Br)c2)c2ccccc2C1=O	41.9%
COc1cccc(N=Nc2cccc(OC)c2)c1	82.6%
C=CCN(CC=C)C(=O)[C@H](CC)[C@@H]1CC[C@@H](C)[C@@H]([C@H](C)[C@@H](O)[C@@H](C)C(=O)[C@H](CC)C2O[C@]3(C=C[C@@H](O)[C@]4(CC[C@@](C)([C@H]5CC[C@](O)(CC)[C@H](C)O5)O4)O3)[C@H](C)C[C@@H]2C)O1 (stereo not given in full)	12%
O=C1/C=C/[C@@H](O)[C@@H]2C[C@@H](O)C[C@H]2/C=C/CCC[C@@H](C(F)(F)F)O1	99.3%
CC[C@@H](C(=O)[C@@H](C)[C@@H](O)[C@H](C)[C@@H]1O[C@@H]([C@@H](CC)C(=O)N(CC)CC)CC[C@@H]1C)C1O[C@]2(C=CC(=O)[C@]3(CC[C@@](C)([C@H]4CC[C@](O)(CC)[C@H](C)O4)O3)O2)[C@H](C)C[C@@H]1C (stereo not given in full)	31.7%

SMILES	growth
O=S(=O)(O)c1ccc(Cl)cc1	95.2%
CCN(CC)CCOc1cccc2c1C(=O)c1ccccc1C2=O	82.5%
CC[C@@H]1NC(=O)[C@H]([C@H](O)[C@H](C)C/C=C/c2ccc(CN3C(=O)CCCC3=O)cc2)N(C)C(=O)[C@H](C(C)C)N(C)C(=O)[C@H](CC(C)C)N(C)C(=O)[C@H](CC(C)C)N(C)C(=O)[C@@H](C)NC(=O)[C@H](C)NC(=O)[C@H](CC(C)C)N(C)C(=O)[C@H](C(C)C)NC(=O)[C@H](CC(C)C)N(C)C(=O)CN(C)C1=O	62.1%
O=C(Nc1ccc(NS(=O)(=O)c2ccc(F)cc2)cc1)C12CC3CC(CC(C3)C1)C2	104%
C/C(=N\O)c1ccc(NC(=O)CSc2nnc(-c3ccccc3)n2-c2ccccc2)cc1	64.7%
CC(=O)Nc1ccc2c(c1)C(=O)c1cccc(C(=O)O)c1-2	98.9%
COc1ccc(N=Nc2cc(OC)c(OC)c(OC)c2)cc1	66.9%
COc1cc2cc(Oc3ccc(NC(=O)Nc4ccc(Cl)c(C(F)(F)F)c4)cc3)c(C)nc2cc1OC	-50.9% (active)
COc1cccc(-c2nc3sccn3c2-c2cccc(S(C)(=O)=O)c2)c1	105%
COc1cc(-c2nn(-c3cccc(NC(=O)CCN4CCN(Cc5ccccc5)CC4)c3)cc2-c2ccncc2)ccc1Cl	24%
O=C(O)c1cc([N+](=O)[O-])ccc1Oc1ccccc1	101%
CCN(CC)CCCC(C)N=C(C1=C(C(=NC(C)CCCN(CC)CC)c2cccc(OC)c2)C(=O)NC1=O)c1cccc(OC)c1 (stereo not given)	-57.5% (active)
O=[N+]([O-])c1cc(Cl)cc(Cl)c1O	91.5%
O=C(CN1CCN(C(=O)c2ccccc2)CC1)Nc1ccccc1SCc1ccccc1	89.6%
CC(=O)Oc1cc(OC(C)=O)c2ccccc2c1OC(C)=O	90%
CCOC(=O)c1cc(C(=O)c2ccc(F)cc2F)n2ccccc12	88.6%
CN1CCN(CCCn2c(=O)c3sc4ncccc4c3n3nnc(-c4ccccc4)c23)CC1	21.7%
O=C(CCl)Nc1ccc(Cc2ccc(NC(=O)CCl)cc2)cc1	33.2%
COc1cc(/C=C2\CCCC3=C2N=C2SC(C)=CN2C3c2cc(OC)c(OC)c(OC)c2)cc(OC)c1OC (stereo not given)	-19.6% (active)
Oc1cccc(-c2nc3sccn3c2-c2ccncn2)c1	103%
